Compound activity as filed in PubChem BioAssay.
A selection follows.
aSyn UTR act – Activators via SNCA 5'UTR binding, MLPCN | alpha-synuclein 5'UTR reporter, activators screen | activity score, % (tested at 7.5 µM), hits read low | 7.1% of 300,000 active | AID 1814, 2009; in the data active means activity score below about -60%
Active calls of the source: *.

`COC(=O)c1ccc(-c2noc(CN3C[C@H]4CC[C@H]3C4)n2)cc1` gave aSyn UTR act -119*.
Screening COc1ccccc1CNS(=O)(=O)c1ccc(-c2cc(C)no2)cc1 returned aSyn UTR act 80.
Screening O/N=C/c1ccc2ccccc2n1 returned aSyn UTR act -79*.
`O=C(Cc1ccc(Cl)cc1)Nc1ccc(-c2cc3ccccc3oc2=O)c(Cl)c1` gave aSyn UTR act 96.
For O=C(/C=C\c1ccco1)c1ccc(NC(=O)c2ccco2)cc1 the results were aSyn UTR act -143*.
Screening Cc1occc1C(=O)N/N=C/C=C/c1ccccc1 returned aSyn UTR act -138*.
`Cc1ccc(CNc2ccc3c(c2)ncn3C(C)(C)C)cc1` gave aSyn UTR act -97*.
Screening O=C(Cc1ccc(Br)cc1)N1CCc2ccccc2C1 returned aSyn UTR act -145*.
C/C(NC(=O)c1cccs1)=C1\C(=O)C[C@@H]2[C@H]1C2(C)C was read as aSyn UTR act -118*.
COC(=O)C(Cc1ccc(OC(=O)c2ccccc2C)cc1)N1Cc2ccccc2C1=O (configuration not stated) was read as aSyn UTR act -142*.
`CC1(C)Oc2cc3oc(-c4cc(O)cc(O)c4)cc3cc2CC1O` (configuration not stated) gave aSyn UTR act 97.
O=C(COc1ccc2c(c1)OCO2)Nc1cccc(F)c1 was read as aSyn UTR act -94*.
`CCOC(=O)c1sc(=NC(=O)c2ccccc2Br)n(C)c1C` gave aSyn UTR act -101*.
For CCc1nnc(NC(=O)CSc2ccc(-c3nc4ccc(C)cc4[nH]3)cn2)s1 the results were aSyn UTR act -159*.
`C/C(NC(=O)c1ccccc1)=C1/C(=O)CC2C1C2(C)C` (configuration not stated) gave aSyn UTR act -99*.
O=c1cc(Cl)[nH]c(=O)n1Cc1ccc(F)cc1 was read as aSyn UTR act -87*.
`Oc1ccc(-c2nnc(SCc3ccccc3)o2)cc1` gave aSyn UTR act -138*.
O=C(NCc1ccco1)c1ccc2ccccc2c1 was read as aSyn UTR act -64*.
`c1c2c(cc3sc(N4CCOCC4)nc13)OCCO2` gave aSyn UTR act 94.
COC(=O)c1ccccc1NC(=O)c1cccc(COc2ccccc2Cl)c1 was read as aSyn UTR act -505*.
For COc1ccc(-c2nc3ccccc3s2)cc1NC(C)=O the results were aSyn UTR act -127*.
`O=C(Nc1nc(-c2ccccc2)cs1)Nc1ccc(F)cc1F` gave aSyn UTR act -63*.
Screening O=C(CSc1nnnn1Cc1ccccc1)c1ccccc1 returned aSyn UTR act -67*.
For N#Cc1cc2c(nc1SCc1ccncc1)CCC2 the results were aSyn UTR act -95*.
For COc1ccc(OCc2cc(C(=O)N3C[C@H]4CC[C@H]3C4)no2)c(Cl)c1 the results were aSyn UTR act -82*.
For O=C(CNC(=O)c1sc2ccccc2c1Cl)NC1CC1 the results were aSyn UTR act -118*.
`Cc1cc2ccccc2n1CCNC(=O)c1ccc(Br)o1` gave aSyn UTR act -78*.
`CNC(C)C#Cc1ccc2c(=O)c3ccccc3oc2c1` (configuration not stated) gave aSyn UTR act -244*.
`Cc1c(Cl)cccc1NC(=O)c1cccc(OC(F)F)c1` gave aSyn UTR act -76*.
For O=c1cccc2c1c1cc[nH]c3ccc(=O)n2c31 the results were aSyn UTR act 79.
`COc1ccc(C(=O)NCC(=O)c2ccccc2)cc1` gave aSyn UTR act -102*.
For Cc1ccc(/C=N/Nc2nc(Cl)c(Cl)cc2Cl)s1 the results were aSyn UTR act -141*.
For Cc1cc(C(=O)NNC(=S)NC(=O)/C=C/c2ccccc2Cl)n[nH]1 the results were aSyn UTR act -94*.
For Cc1ccc(NC(=O)CN2CCCCCC2)cc1[N+](=O)[O-] the results were aSyn UTR act -90*.
COc1ccc(-c2nc(-c3ccc(C(=O)O)cc3)no2)cc1 was read as aSyn UTR act -90*.
`O=C(O)c1ccc(N/N=C2/CCCc3ccccc32)cc1` gave aSyn UTR act -82*.
CN(C(=O)c1ccco1)c1nc(-c2ccc(Cl)cc2)cs1 was read as aSyn UTR act -140*.
For Oc1ccc(COCc2ccccc2)c2cccnc12 the results were aSyn UTR act 51.
For CC(C)(C)C(=O)Nc1sc2c(c1C#N)CCCCC2 the results were aSyn UTR act -78*.
For Cc1ccc(C(=O)O/N=C(\N)Cc2cccs2)c(Cl)c1 the results were aSyn UTR act -73*.
Screening Nc1ccc2oc(CCc3ccccc3)nc2c1 returned aSyn UTR act -118*.
`Cc1ccc(C(=O)Nc2ccc([N+](=O)[O-])cn2)o1` gave aSyn UTR act -93*.
Screening C(=C\c1ccc2ccccc2n1)/c1ccccc1 returned aSyn UTR act 67.
For O=C(/C=C1\NC2(CCCC2)Cc2ccccc21)C(=O)N/N=C/c1ccccc1O the results were aSyn UTR act 74.
For O=C(Nc1ccc2nc(-c3ccccc3)[nH]c2c1)c1cccs1 the results were aSyn UTR act -103*.
`COC(=O)CN(C)C(=O)c1ccc2nc(Cc3cccc(Cl)c3)oc2c1` gave aSyn UTR act -109*.
O=C1C=C(c2ccccc2)C[C@H](c2cccs2)[C@H]1n1nnc([N+](=O)[O-])n1 was read as aSyn UTR act 88.
Screening Cc1nc(CSc2ccc(Br)cc2)cs1 returned aSyn UTR act -71*.
`Cc1nc(-c2ccc3c(c2)OCCCO3)cs1` gave aSyn UTR act -100*.
Screening CCn1c(SCC(=O)c2ccccc2)nnc1-c1cnccn1 returned aSyn UTR act -78*.
`Nn1c(SCC(=O)Nc2ccc(F)cc2F)nnc1C1CCCCC1` gave aSyn UTR act -64*.
For Cn1cccc1C(=O)C(=O)Nc1cccc(Cl)c1Cl the results were aSyn UTR act -148*.
Screening COc1ccc2nc(SCC(=O)/C(C#N)=C(\C)N)[nH]c2c1 returned aSyn UTR act -76*.
Screening CC(C)NC(=O)c1cc(-c2ccc(Br)cc2)on1 returned aSyn UTR act -124*.
Cc1nc(NC(=O)c2cccs2)ccc1Br was read as aSyn UTR act -284*.
`CCS(=O)(=O)Nc1cccc(C2=NN(C(=O)c3ccco3)C(c3ccco3)C2)c1` (configuration not stated) gave aSyn UTR act -73*.
Screening CN1CCN(S(=O)(=O)c2cccc(C(=O)Nc3sc4c(c3-c3nc5ccccc5[nH]3)CCCC4)c2)CC1 returned aSyn UTR act -109*.
Screening c1coc(-c2nc(-c3ccncc3)no2)c1 returned aSyn UTR act -122*.
`Nc1c(C(=O)c2ccc(Br)cc2)oc2ccccc12` gave aSyn UTR act -174*.
COc1cccc(NC(=O)c2ccc3nc(C)sc3c2)c1 was read as aSyn UTR act -239*.
CN(C)/C=C1\C(=O)N(c2ccc(Cl)c(Cl)c2)CS1(=O)=O was read as aSyn UTR act -81*.
`CCCC(=O)N1c2ccccc2C(=C2SC(C(=O)OC)=C(C(=O)OC)S2)C(=S)C1(C)C` gave aSyn UTR act -88*.
Cn1c(NCc2c[nH]c3ccccc23)nc2ccccc21 was read as aSyn UTR act -98*.
